# About 79,000 compounds went through this panel and 15% of them were active in at least one assay; those are over-represented in the sample as a whole. Values without a mark were called inactive. The source made the active and inactive calls. No stated cut-off is given here; in the data, active means growth inhibition above about 70%; inactive means the rest.
# Experiments:
# [1] = NCI Yeast Anticancer Drug Screen. Data for the wt1 strain (AID 149);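 further: 0% = growth of vehicle-treated wt1 cultures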; conditions: S. cerevisiae wt1 strain (SPY 50644) growth inhibition, active compounds read high
# In short: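 Growth inhibition read against vehicle controls after compound exposure of the wt1 yeast strain.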
# [2] = NCI Yeast Anticancer Drug Screen. Data for the rad50EPP+ strain (AID 151);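 further: 0% = growth of vehicle-treated control cultures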; conditions: S. cerevisiae rad50 mutant strain, active compounds read high
# In short: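 Growth inhibition read against vehicle controls in rad50EPP+ yeast, a strain altered in DNA damage repair, after compound exposure.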
# [3] = NCI Yeast Anticancer Drug Screen. Data for the rad50 strain (AID 155);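 further: 0% = growth of vehicle-only cultures of the same strain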; conditions: S. cerevisiae rad50 strain growth inhibition, active compounds read high
# In short: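 Readout: growth inhibition relative to vehicle-treated cultures. Compound exposure was carried out in a genetically defined yeast strain deficient in DNA damage repair.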
# [4] = NCI Yeast Anticancer Drug Screen. Data for the mec2-1 strain (AID 157); conditions: S. cerevisiae mec2-1 strain, active compounds read high
# In short: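 Yeast mec2-1 mutant treated with compound. Readout: growth inhibition vs vehicle controls.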
# [5] = NCI Yeast Anticancer Drug Screen. Data for the rad14 strain (AID 159);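 further: 0% = growth of vehicle-treated control cultures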; conditions: S. cerevisiae rad14 strain growth inhibition, active compounds read high
# In short: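 Growth inhibition vs vehicle controls; genetically altered yeast strain (DNA damage repair defect) treated with test compounds.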
# [6] = NCI Yeast Anticancer Drug Screen. Data for the sgs1 mgt1 strain (AID 161);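 further: 0% = growth of cultures given vehicle only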; conditions: S. cerevisiae sgs1 mgt1 strain, active compounds read high
# In short: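 Genetically altered yeast, compound exposure, growth inhibition relative to vehicle.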
# [7] = NCI Yeast Anticancer Drug Screen. Data for the CLN2oe strain (AID 163);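 further: 0% = growth of vehicle-only control cultures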; conditions: S. cerevisiae CLN2oe strain, active compounds read high
# In short: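 Read-out: yeast growth inhibition, expressed relative to vehicle-only controls. The strain bears an engineered cell-cycle alteration.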
# [8] = NCI Yeast Anticancer Drug Screen. Data for the cln2 rad14 strain (AID 165);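 further: 0% = growth equal to vehicle treated cultures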; conditions: S. cerevisiae cln2 rad14 strain, active compounds read high
# In short: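 cln2 rad14 yeast strain; compound exposure; growth inhibition read vs vehicle controls.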
# [9] = NCI Yeast Anticancer Drug Screen. Data for the bub3 strain (AID 167); conditions: S. cerevisiae bub3 mutant strain, active compounds read high
# In short: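 Readout: yeast growth inhibition, expressed relative to vehicle-only wells. The test organism is a mutant strain from a panel with lesions in DNA repair or checkpoint genes.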
# [10] = NCI Yeast Anticancer Drug Screen. Data for the mlh1 strain (AID 171);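 further: 0% = growth of vehicle-treated control cultures of the same strain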; conditions: S. cerevisiae mlh1 strain growth inhibition, active compounds read high
# In short: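 Read-out: growth inhibition versus vehicle controls. Strain: engineered yeast with a defined DNA repair or cell cycle defect, compound-treated.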
# [11] = NCI Yeast Anticancer Drug Screen. Data for the sgs1 strain (AID 173);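 further: 0% = growth of vehicle-only control cultures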; conditions: S. cerevisiae sgs1 mutant, active compounds read high
# In short: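 Read-out: yeast growth inhibition relative to vehicle controls, following compound exposure of a strain with a defined DNA repair/cell cycle alteration.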
# [12] = NCI Yeast Anticancer Drug Screen. Data for the mlh1 rad18 strain (AID 175); conditions: S. cerevisiae mlh1 rad18 strain growth inhibition, active compounds read high
# In short: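 Yeast w/ defined DNA-repair lesions; compound exposure; growth vs vehicle controls → % inhibition.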
# [13] = NCI Yeast Anticancer Drug Screen. Data for the rad18 strain (AID 177); conditions: S. cerevisiae rad18 mutant growth inhibition, active compounds read high
# In short: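 Readout: growth inhibition vs vehicle controls. Cells: genetically altered yeast strain, DNA repair defect.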
# [14] = at 5.0 µM (retest, dose inferred, filed as 0.5)
# [15] = at 50.0 µM (retest, dose inferred, filed as 5.0)
structure (smiles),measurement,setting,value
CC1=NN(C(=O)CC(=O)NC(=O)/C=C\c2ccccc2)C(=O)C1N=Nc1ccc([N+](=O)[O-])cc1 (stereo not drawn),growth inhibition,[1]; at 1.2 µM,2%
same,growth inhibition,[1]; at 3.7 µM,4%
same,growth inhibition,[1]; at 11.0 µM,20%
same,growth inhibition,[1]; at 33.0 µM,35%
same,growth inhibition,[1]; at 100.0 µM,34%
same,growth inhibition,[2]; at 1.2 µM,19%
same,growth inhibition,[2]; at 3.7 µM,42%
same,growth inhibition,[2]; at 11.0 µM,62%
same,growth inhibition,[2]; at 33.0 µM,64%
same,growth inhibition,[2]; at 100.0 µM,60%
same,growth inhibition,[3]; at 1.2 µM,-7%
same,growth inhibition,[3]; at 3.7 µM,-10%
same,growth inhibition,[3]; [14],-1%
same,growth inhibition,[3]; at 11.0 µM,38%
same,growth inhibition,[3]; at 33.0 µM,73% (active)
same,growth inhibition,[3]; [15],87% (active)
same,growth inhibition,[3]; at 50.0 µM,59.1%
same,growth inhibition,[3]; at 100.0 µM,71% (active)
same,growth inhibition,[4]; at 1.2 µM,3%
same,growth inhibition,[4]; at 3.7 µM,8%
same,growth inhibition,[4]; [14],-13%
same,growth inhibition,[4]; at 11.0 µM,26%
same,growth inhibition,[4]; at 33.0 µM,49%
same,growth inhibition,[4]; [15],35%
same,growth inhibition,[4]; at 50.0 µM,77.5% (active)
same,growth inhibition,[4]; at 100.0 µM,43%
same,growth inhibition,[5]; at 1.2 µM,1%
same,growth inhibition,[5]; at 3.7 µM,5%
same,growth inhibition,[5]; at 11.0 µM,21%
same,growth inhibition,[5]; at 33.0 µM,41%
same,growth inhibition,[5]; at 100.0 µM,46%
same,growth inhibition,[6]; [14],-1%
same,growth inhibition,[6]; [15],54%
same,growth inhibition,[6]; at 50.0 µM,65.3%
same,growth inhibition,[7]; at 1.2 µM,6%
same,growth inhibition,[7]; at 3.7 µM,9%
same,growth inhibition,[7]; at 11.0 µM,20%
same,growth inhibition,[7]; at 33.0 µM,34%
same,growth inhibition,[7]; at 100.0 µM,37%
same,growth inhibition,[8]; [14],43%
same,growth inhibition,[8]; [15],49%
same,growth inhibition,[8]; at 50.0 µM,51.2%
same,growth inhibition,[9]; at 1.2 µM,-1%
same,growth inhibition,[9]; at 3.7 µM,4%
same,growth inhibition,[9]; [14],-4%
same,growth inhibition,[9]; at 11.0 µM,30%
same,growth inhibition,[9]; at 33.0 µM,57%
same,growth inhibition,[9]; [15],51%
same,growth inhibition,[9]; at 50.0 µM,79.5% (active)
same,growth inhibition,[9]; at 100.0 µM,58%
same,growth inhibition,[10]; at 1.2 µM,0%
same,growth inhibition,[10]; at 3.7 µM,10%
same,growth inhibition,[10]; at 11.0 µM,37%
same,growth inhibition,[10]; at 33.0 µM,68%
same,growth inhibition,[10]; at 100.0 µM,69%
same,growth inhibition,[11]; at 1.2 µM,2%
same,growth inhibition,[11]; at 3.7 µM,16%
same,growth inhibition,[11]; at 11.0 µM,61%
same,growth inhibition,[11]; at 33.0 µM,77% (active)
same,growth inhibition,[11]; at 100.0 µM,74% (active)
same,growth inhibition,[12]; [14],-3%
same,growth inhibition,[12]; [15],65%
same,growth inhibition,[12]; at 50.0 µM,76.6% (active)
same,growth inhibition,[13]; at 1.2 µM,-8%
same,growth inhibition,[13]; at 3.7 µM,4%
same,growth inhibition,[13]; at 11.0 µM,77% (active)
same,growth inhibition,[13]; at 33.0 µM,83% (active)
same,growth inhibition,[13]; at 100.0 µM,82% (active)
